An excerpt weighted towards active compounds, which were near 3.7% of everything screened.
tim23-1 inh = inhibits growth of tim23-1 mutant yeast; S. cerevisiae tim23-1 growth, BacTiter-Glo luminescence, 24 h; inhibition, % at 20 µM; actives 1.3% (n = 330,000);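 active = growth inhibition of the mutant yeast at or above 50%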;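 note: temperature-sensitive mutant grown at 25 °C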
V-ATPase pH = regulators of yeast V-ATPase proton transport. S. cerevisiae, pHLuorin cytosolic pH fluorescence. actives 0.37% (n = 350,000). AID 504577. response, % at 10 µM; in the data active = response mostly above about 7.3%, no sharp cut-off; inactive = mostly below about 5.4%; note: actives read high
PfHsp90 set2 = reduces growth (ATP signal) of yeast expressing P. falciparum Hsp90; S. cerevisiae expressing PfHsp90, BacTiter-Glo ATP, 48 h; yeast lacking PDR1 and PDR3 efflux regulators; inhibition, % at 9.4 µM; actives 0.32% (n = 310,000);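 active = every replicate shows inhibition above about 80%, whatever the replicate mean, limit read from the data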
tim10-1 inh = tim10-1 yeast growth inhibition; S. cerevisiae tim10-1 ts strain growth, BacTiter-Glo, 24 h; inhibition, % at 20 µM; actives 2.2% (n = 330,000);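 active = inhibition of at least 40%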;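 note: mutant grown at 25 °C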
TIM10 inh = growth inhibitors of TIM10 yeast strain | S. cerevisiae TIM10 strain growth, BacTiter-Glo luminescence, 24 h | inhibition, % at 10 µM | actives 1.4% (n = 330,000);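 active = inhibition of 40% or more at the single tested concentration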;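 note: wild-type TIM10 isogenic control strain grown at permissive 25 °C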
TIM10 conf = confirmation of TIM10 yeast growth inhibitors; shares compounds with TIM10 inh; S. cerevisiae tim10 strain growth, BacTiter-Glo luminescence, 24 h; inhibition, % at 10 µM; actives 63% (n = 4,600); AID 463215;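 active = inhibition of yeast growth at or above a set limit in either of two replicates at 10 µM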; note: this counterscreen used the strain with wild-type TIM10
tim23-1 confirm = tim23-1 yeast growth inhibition, confirmed. shares compounds with tim23-1 inh. S. cerevisiae tim23-1 growth, BacTiter-Glo luminescence, 24 h. inhibition, % at 20 µM. actives 83% (n = 4,400). AID 463218;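 active = inhibition above about 39% in either of two replicate wells at 20 µM, limit read from the data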;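 note: temperature-sensitive tim23-1 mutant grown at 25 °C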
Hits are given with their value.

Results for C[C@H]1CN(C2CCCCC2)C(=O)[C@@H]1CC(=O)Nc1ccccc1 ?
V-ATPase pH: inactive

What do the screens show for `CC(C)C(c1nnnn1C1CCCCC1)N1CCc2ccccc21` (stereo not given)?
tim23-1 inh: inactive; V-ATPase pH: inactive; PfHsp90 set2: inactive; tim10-1 inh: inactive; TIM10 inh: 46; TIM10 conf: 31

How did Cc1ccc(C)c(NC(=O)COC(=O)c2cc3ccccc3oc2=O)c1 do in these assays?
tim23-1 inh: inactive; V-ATPase pH: inactive; PfHsp90 set2: inactive; tim10-1 inh: inactive; TIM10 inh: inactive

How did Cc1cc2n(n1)C(c1ccc(N(C)C)cc1)Nc1ccccc1-2 (stereo not given) do in these assays?
tim23-1 inh: 55; V-ATPase pH: inactive; tim10-1 inh: inactive; TIM10 inh: 40; TIM10 conf: 34; tim23-1 confirm: 64

How did COC(=O)c1sccc1NC(=O)Nc1ccc(Cl)c(Cl)c1 do in these assays?
tim23-1 inh: inactive; V-ATPase pH: inactive; PfHsp90 set2: inactive; tim10-1 inh: inactive; TIM10 inh: inactive

Results for CC(=O)c1cccc(N=Nc2c(C)[nH]c3ccccc23)c1 ?
tim23-1 inh: inactive; V-ATPase pH: inactive; PfHsp90 set2: inactive; tim10-1 inh: inactive; TIM10 inh: 41; TIM10 conf: inactive

Results for O=C(Nc1ccc2c(c1)ncn2C1CCCCC1)c1ccco1 ?
tim23-1 inh: 51; V-ATPase pH: inactive; tim10-1 inh: inactive; TIM10 inh: 66; TIM10 conf: 53; tim23-1 confirm: 77

What do the screens show for `Cc1ccc(-c2cc([C@H]3[C@H]4C=CC[C@@H](C)[C@@H]4C(=O)N3Cc3ccccc3)ccc2F)cc1`?
tim23-1 inh: inactive; V-ATPase pH: inactive; PfHsp90 set2: inactive; tim10-1 inh: inactive; TIM10 inh: inactive

What do the screens show for `CN1CCN(C(c2cccc(Cl)c2)c2ccccc2Cl)CC1` (stereo not given)?
tim23-1 inh: inactive; V-ATPase pH: inactive; PfHsp90 set2: inactive; tim10-1 inh: inactive; TIM10 inh: inactive

Results for Cc1ccnc(NC(=O)c2cccc(OC(F)F)c2)n1 ?
tim23-1 inh: inactive; V-ATPase pH: inactive; PfHsp90 set2: inactive; tim10-1 inh: inactive; TIM10 inh: inactive

How did Cc1ccc(Nc2ncccc2C(N)=O)cc1[N+](=O)[O-] do in these assays?
tim23-1 inh: 56; V-ATPase pH: inactive; PfHsp90 set2: inactive; tim10-1 inh: inactive; TIM10 inh: 43; TIM10 conf: 40; tim23-1 confirm: 69

How did CC(=O)Oc1cccc(N2C(=O)c3ccc(C(=O)Nc4cccnc4)cc3C2=O)c1 do in these assays?
tim23-1 inh: inactive; V-ATPase pH: inactive; PfHsp90 set2: inactive; tim10-1 inh: inactive; TIM10 inh: inactive

How did COc1ccc(-c2nnc(Sc3nc4ccccc4o3)c3ccccc23)cc1 do in these assays?
tim23-1 inh: 52; V-ATPase pH: inactive; PfHsp90 set2: inactive; tim10-1 inh: inactive; TIM10 inh: 42; TIM10 conf: 36; tim23-1 confirm: 42

How did CN(C)C(=O)c1cc(C(=O)Cc2ccccc2)c[nH]1 do in these assays?
tim23-1 inh: inactive; V-ATPase pH: inactive; PfHsp90 set2: inactive; tim10-1 inh: inactive; TIM10 inh: inactive

Results for CCOC(=O)[C@@H]1[C@H]2COc3ccc(Br)cc3[C@@H]2N2C(=O)N(c3ccccc3)C(=O)[C@@]12C ?
tim23-1 inh: inactive; V-ATPase pH: inactive; PfHsp90 set2: inactive; tim10-1 inh: inactive; TIM10 inh: inactive

Results for Cc1ccc(C(=O)O/N=C(\N)Cc2ccc([N+](=O)[O-])cc2)c(Cl)c1 ?
tim23-1 inh: 88; V-ATPase pH: inactive; PfHsp90 set2: inactive; tim10-1 inh: inactive; TIM10 inh: 89; TIM10 conf: 96; tim23-1 confirm: 65

How did N/C(Cc1ccc(Cl)cc1)=N\OC(=O)C1CCCCC1 do in these assays?
tim23-1 inh: 79; V-ATPase pH: inactive; PfHsp90 set2: inactive; tim10-1 inh: inactive; TIM10 inh: 87; TIM10 conf: inactive; tim23-1 confirm: 53

How did COc1ccc(NC(=O)C2CCCN2S(=O)(=O)c2cccc3cccnc23)cc1OC (stereo not given) do in these assays?
tim23-1 inh: inactive; V-ATPase pH: inactive; PfHsp90 set2: inactive; tim10-1 inh: inactive; TIM10 inh: inactive

What do the screens show for `Cc1ccc(NC(=O)c2cc(S(=O)(=O)NCCc3ccccc3)ccc2F)cc1Cl`?
tim23-1 inh: inactive; V-ATPase pH: inactive; PfHsp90 set2: inactive; tim10-1 inh: inactive; TIM10 inh: inactive

Results for COC(=O)/C(=C(/F)Sc1cc(C)c(O)c(C)c1)C(F)(F)F ?
tim23-1 inh: 54; V-ATPase pH: inactive; PfHsp90 set2: inactive; tim10-1 inh: inactive; TIM10 inh: 42; TIM10 conf: inactive; tim23-1 confirm: 52

How did Cn1c(/C=C/c2ccccc2)nc2ccccc21 do in these assays?
tim23-1 inh: inactive; V-ATPase pH: inactive; PfHsp90 set2: inactive; tim10-1 inh: inactive; TIM10 inh: 55; TIM10 conf: 48

What do the screens show for `Cc1c(C(=O)Oc2cccc3cccnc23)oc2ccccc12`?
tim23-1 inh: 65; V-ATPase pH: inactive; PfHsp90 set2: inactive; tim10-1 inh: inactive; TIM10 inh: 53; TIM10 conf: 40; tim23-1 confirm: 58

How did Cc1ccc(S(=O)(=O)NC(=O)N(CCC#N)Cc2ccccc2)cc1 do in these assays?
tim23-1 inh: inactive; V-ATPase pH: inactive; PfHsp90 set2: inactive; tim10-1 inh: inactive; TIM10 inh: inactive

How did CC(=O)N[C@H]1[C@H]([C@H](O)[C@H](O)CO)O[C@](O)(C(=O)O)C[C@@H]1O do in these assays?
V-ATPase pH: inactive; PfHsp90 set2: inactive

How did O=C(O)CSc1nnnn1C1CCCCC1 do in these assays?
tim23-1 inh: inactive; V-ATPase pH: inactive; PfHsp90 set2: inactive; tim10-1 inh: inactive; TIM10 inh: inactive

How did Cc1nnc(N/N=C/C(C)c2ccccc2)[nH]c1=O (stereo not given) do in these assays?
tim23-1 inh: inactive; V-ATPase pH: inactive; PfHsp90 set2: inactive; tim10-1 inh: inactive; TIM10 inh: inactive

What do the screens show for `COc1ccc(C(=O)N[C@H](C(=O)OCn2nnc3ccccc3c2=O)C(C)C)cc1`?
tim23-1 inh: inactive; V-ATPase pH: inactive; tim10-1 inh: inactive; TIM10 inh: inactive

Results for O=C1C=C(c2cccc(Cl)c2)C[C@@H](c2ccc(Cl)cc2)C1 ?
tim23-1 inh: inactive; V-ATPase pH: inactive; PfHsp90 set2: inactive; tim10-1 inh: inactive; TIM10 inh: inactive

What do the screens show for `CC1=C/C(=N\NC(=S)NCCc2ccccc2)CC(C)(C)C1`?
tim23-1 inh: inactive; V-ATPase pH: inactive; PfHsp90 set2: inactive; tim10-1 inh: inactive; TIM10 inh: 43; TIM10 conf: inactive

Screens: PubChem, several laboratories
